Screens as filed in PubChem.
TRb SRC2 PPI: disrupts binding of human TR beta to SRC2 | P10828 | TRbeta-SRC2 peptide binding, fluorescence polarization; receptor liganded with 1 µM T3 | Potency, µM (highest dose often 106 µM), most hits filed as inhibitors | 280,000 compounds, 0.065% hits | AID 1469; also: nearly all actives have a fitted effect of over 50% in size
Target sequence (P10828 whole entry, looked up): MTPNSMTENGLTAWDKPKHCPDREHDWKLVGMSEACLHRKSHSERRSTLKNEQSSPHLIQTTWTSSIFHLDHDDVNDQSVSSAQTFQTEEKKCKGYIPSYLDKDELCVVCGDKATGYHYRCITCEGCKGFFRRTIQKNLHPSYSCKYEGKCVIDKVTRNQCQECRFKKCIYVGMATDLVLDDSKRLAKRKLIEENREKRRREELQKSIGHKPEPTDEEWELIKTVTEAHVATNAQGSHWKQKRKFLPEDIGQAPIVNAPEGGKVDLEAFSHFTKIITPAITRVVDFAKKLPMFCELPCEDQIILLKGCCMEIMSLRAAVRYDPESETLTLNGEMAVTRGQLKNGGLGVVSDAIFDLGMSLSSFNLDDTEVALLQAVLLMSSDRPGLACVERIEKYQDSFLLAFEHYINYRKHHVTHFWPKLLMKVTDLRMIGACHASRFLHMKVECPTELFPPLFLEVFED
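Each compound concentration gave % activity, normalized to unbound and bound Texas Red SRC2 controls, from polarization read after 5 hr ambient incubation with T3-loaded human TRb LBD.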
Tau fluor cs: counter-screen for tau fibril formation inhibitors | 280,000 compounds, 0.93% hits | Potency, µM (doses to about 57.7 µM) | tau K18 P301L Alexa594 fluorescence, heparin fibrillization; also: nearly all actives have a fitted effect of over 55% in size
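Human K18 P301L tau (15 uM unlabeled plus 0.24 uM Alexa 594-labeled, final) in 100 mM sodium acetate pH 7 was mixed with compound and 20 uM heparin and incubated 6 hr at 37 C.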
Tau fibril FP: inhibitors of human tau fibril formation; P10636; Potency, µM (titrated, usually from 57.7 µM), hits mostly inhibitors; K18 P301L tau heparin fibrillization, Alexa594 FP, 6 h; AID 1468; 280,000 compounds, 0.39% hits; also: nearly all actives have a fitted effect of over 55% in size
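Compound effects on tau fibrillization are measured by Alexa 594 fluorescence polarization (ex 555, em 632 nm). K18 P301L tau is used at 15 uM with 0.24 uM labeled tracer, and 20 uM heparin induces aggregation over 6 hr at 37 C.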
Tau ThT inhib: inhibitors of human tau fibril formation, thioflavin T binding; P10636; recombinant tau K18 P301L (four-repeat tau fragment), heparin-induced fibrillization, ThT fluorescence; Potency, µM (doses to about 57.4 µM), most hits filed as inhibitors; 270,000 compounds, 2.1% hits; also: nearly all actives have a fitted effect of over 55% in size
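Heparin-induced fibrillization of the P301L-mutant K18 repeat-domain fragment of human tau was followed by ThT binding in quantitative high-throughput format.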
TexasRed fluor: alters Texas Red total fluorescence, flagging assay interference. Potency, µM (titrated, usually from 106 µM). TRb/SRC2 Texas Red total fluorescence interference. 280,000 compounds, 0.29% hits. AID 1479; active = well fitted curve in either direction with a large enough effect; inconclusive = small, poorly fitted or top-dose-only effect
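Human TRβ ligand-binding domain (0.6 uM) and Texas Red SRC2 peptide (20 nM) in Tris buffer with 1 uM T3 and 5% DMSO were incubated with pinned compound for 5 hr at ambient temperature. Total fluorescence was computed as S + 2P (555/632 nm).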
Of the large screens only hits and unclear results are named; the others gave an inactive call; [ ] = dose if it differs, or a comment. In the library only some 3.1% were active in any assay of this set; here they are far more common. Unless noted, calls follow the shape of the dose curve; as a rule, active = well fitted curve in the direction sought with a large enough effect; inconclusive = small, poorly fitted or top-dose-only effect, or another doubt; inactive = no such curve, though single readings can be large; an effect the other way counts as inactive or inconclusive.

O=C1NC(=O)c2cc(Nc3ccc(F)cc3)c(Nc3ccc(F)cc3)cc21	Tau fluor cs 14µM[quencher], Tau ThT inhib 13µM
Clc1ccc(/C=N/Nc2nc(Cl)nc3ccccc23)cc1	Tau fluor cs inconclusive, Tau ThT inhib inconclusive
CC(=O)c1ccc(NC(=O)CN2C(=O)/C(=C/C=C/c3ccccc3)SC2=S)cc1	Tau fluor cs inconclusive, Tau ThT inhib inconclusive
COc1ccc(C(=O)c2coc3c2C(=O)C(=O)c2ccccc2-3)cc1	Tau fluor cs inconclusive, Tau fibril FP inconclusive, Tau ThT inhib 2.82µM
Cc1ccc(/C=N/Nc2nc3ccccc3[nH]2)s1	Tau fluor cs inconclusive, Tau fibril FP inconclusive, Tau ThT inhib 7.94µM
COc1cc(C(=O)Nc2nonc2-c2ccc(C)c(C)c2)cc(OC)c1OC	none
CCCN1CCC(=O)N(C(CSc2ccc(OC)cc2)c2ccccc2)CC1 (stereo not given)	none (no result: Tau fluor cs, Tau fibril FP, Tau ThT inhib)
C(=C\c1ccco1)/C1=NN(c2ccccc2)C(c2ccco2)C1 (stereo not given)	Tau fluor cs inconclusive, Tau ThT inhib inconclusive
O=C(/C=C/c1cccnc1)/C=C/c1cccnc1	Tau fibril FP inconclusive, Tau ThT inhib 4.47µM
COc1ccc(NC(=O)c2cc(S(=O)(=O)NCC3COc4ccccc4O3)ccc2F)cc1 (stereo not given)	Tau fluor cs inconclusive
O=c1cc(CN2CCN(S(=O)(=O)c3ccccc3[N+](=O)[O-])CC2)nc2sccn12	none
Cc1ccc(/C=N/n2cc(-c3ccccc3)[nH]c2=S)s1	Tau fluor cs inconclusive, Tau ThT inhib inconclusive
O=C(/C=C/c1ccccc1)CC(=O)c1ccccc1O	Tau fluor cs inconclusive, Tau fibril FP inconclusive, Tau ThT inhib 13µM
O=C(C[n+]1ccccc1)Nc1c(Cl)cc(Cl)cc1Cl	Tau ThT inhib 17.8µM
O=C1C(c2cc(=O)c3ccccc3[nH]2)=C(O)c2ccccc21	Tau ThT inhib 4.5µM
COc1cccc2sc(Nc3nnc(-c4ccc(F)cc4)o3)nc12	Tau ThT inhib inconclusive
O=c1[nH]c2ccc(Br)cc2c(-c2ccccc2)c1N1CCOCC1	none
COc1ccc(-c2noc(CSc3nnc(-c4ccncc4)n3-c3ccc(C)cc3)n2)cc1	Tau ThT inhib inconclusive
COc1cccc(-c2nc(SCc3cc(=O)c4ccc(C)c(C)c4[nH]3)n[nH]2)c1	none
Cc1ccc(C(=O)c2sc(Nc3ccc(F)cc3)nc2N)c(C)c1	Tau fluor cs 15.8µM[quencher]
Nc1nc(Nc2cccc(C(F)(F)F)c2)sc1C(=O)c1ccccc1	Tau fluor cs inconclusive
CCOc1ccc(Nc2ncnc3ccc([N+](=O)[O-])cc23)cc1	Tau ThT inhib 10µM
COc1cc(/C=C(\C#N)c2nc3ccccc3s2)cc([N+](=O)[O-])c1O	Tau fluor cs 16µM[quencher], Tau ThT inhib 1.4µM, TexasRed fluor 25µM[quencher]
O=C(Nc1ccc([N+](=O)[O-])cc1)Nc1ccc(OC(F)F)c(Cl)c1	Tau fluor cs inconclusive, Tau fibril FP 10µM, Tau ThT inhib inconclusive
Cc1noc(/C=C/c2cccs2)c1S(=O)(=O)N1CCC(C(=O)Nc2ccc(F)c(Cl)c2)CC1	Tau fluor cs inconclusive, Tau fibril FP inconclusive
Cc1ccc(-c2noc(CSc3nnc(C)n3-c3ccc(C)cc3)n2)cc1	TexasRed fluor 0.11µM[quencher]
CCCOC(=O)c1ccc(NC(=O)/C=C/c2cccs2)cc1	Tau fluor cs 14µM[quencher], Tau fibril FP inconclusive
O=C(Nc1ccc(C(F)(F)F)cc1)c1cc(S(=O)(=O)NCC2COc3ccccc3O2)ccc1F (stereo not given)	Tau fluor cs inconclusive, Tau fibril FP 13µM
CCOc1ccc(-c2nc(SCC(=O)Nc3ccc4c(c3)OCO4)c(-c3ccc(F)cc3)[nH]2)cc1	Tau fluor cs inconclusive, Tau ThT inhib inconclusive
N#CCCCN1C(=O)C(=C(C#N)C#N)c2ccccc21	Tau fluor cs inconclusive, Tau fibril FP inconclusive, Tau ThT inhib 31.6µM
Cc1ccc(NC(=O)CN2C(=O)COc3ccc(S(=O)(=O)NC4CCCC4)cc32)cc1Cl	Tau fluor cs inconclusive, Tau fibril FP inconclusive
COc1c(O)c(O)cc2c1oc1c3ccccc3oc(=O)c21	Tau fluor cs 10µM[quencher], Tau fibril FP inconclusive, Tau ThT inhib 7.9µM
Cc1ccccc1C(=O)Oc1ccc(Sc2ccc(O)cc2)cc1	Tau fluor cs 7.08µM[quencher], Tau fibril FP 25.1µM, Tau ThT inhib inconclusive
COC(=O)C(Cc1c[nH]c2ccccc12)NC(=O)COc1ccc(Cl)cc1Cl (stereo not given)	Tau fluor cs inconclusive
CC(=O)/C(N=Nc1ccc2c(c1)OCO2)=C(\C)O	Tau ThT inhib 3.5µM
Cc1ccccc1/C=N/Nc1nc2ccccc2[nH]1	Tau fluor cs inconclusive, Tau ThT inhib inconclusive
